Assays:
Experiment in all cases: PBM binding z-score (relative to random genomic background probes); higher = stronger binding; sequences stand for … in GC…GCGATTGACAGCGTAGAATGAAGG
[1] = tested on: RARg:RXRa (NR concentration 270 nM, RXRa partner concentration 90 nM)
How it was run: (§1)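 Binding buffer was PBS pH 7.4 with 2% milk, 0.02% Triton X-100, 1 mM DTT, 0.2 mg/mL BSA and 0.4 mg/ml salmon testes DNA. In it, ligand-free nuclear receptor dimers were incubated 1 h on custom Agilent 4×180K protein-binding microarrays carrying double-stranded probes. Antibodies against each partner (one per run) detected binding, and z-scores were calculated against random background probes after regression normalization of scanned fluorescence.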

[2] = tested on: RARg homodimer (NR concentration 270 nM)
How it was run: as §1

[3] = tested on: RXRa DBDmut IVT, anti-RXR (DBD mutation: RXRa K156A/R161A, NR concentration 90 nM)
How it was run: as §1

[4] = tested on: RXRa homodimer (NR concentration 180 nM)
How it was run: as §1

[5] = tested on: THRa:RXRa (NR concentration 90 nM, RXRa partner concentration 90 nM)
How it was run: as §1

[6] = tested on: THRa homodimer (NR concentration 90 nM)
How it was run: as §1

[7] = tested on: VDR homodimer (NR concentration 270 nM)
How it was run: as §1

Sequence | PBM binding z-score [1] | PBM binding z-score [2] | PBM binding z-score [3] | PBM binding z-score [4] | PBM binding z-score [5] | PBM binding z-score [6] | PBM binding z-score [7]
GCTGCTAGGTCAACTGATGGTCAACTAAAGCTCG | 5.53 | 5.66 | 1.57 | 2.94 | 2.91 | 1.01 | 0.0813
ATATGTAGGTTATCTGGGGTCATTCAGACTAGGC | 4.51 | 3.58 | 2.58 | 5.88 | 5.46 | 3.91 | 5.88
CCTTACGGGTCACGAGGTTGTAGCACGACGAGCG | 5.67 | 5.42 | 2.05 | 6.5 | 3.19 | 0.351 | 1.99
CGAACTAGGTCAAGGACAGTAAATCTCCGCACGC | 4.01 | 4.54 | 1.47 | 2.55 | 3.16 | 2.01 | 0.575
CGAACTAGGTCAAGGGACAGTGAAAGGCGACGTA | 3.82 | 4.43 | 0.75 | 2.43 | 2.63 | 0.755 | 0.0374
TAGCCTAGGTCACATCGGGCCAGTATACGCTATA | 4.02 | 4.72 | 0.602 | 3.09 | 4.5 | 1.15 | 0.412
CCTAGTTGTTCAGGAGGTCACACACCGGATATGA | 4.48 | 4.35 | 1.15 | 4.73 | 3.62 | 2.81 | 3.5
CCTAGTTGGTCAAGGTCACATACGCTATAGGTAC | 4.18 | 4.37 | 2.21 | 3.89 | 3.96 | 3.88 | 3.56
TTACCAAGGTCAAGGTCGTTGATCCCTCTGTAGA | 6.48 | 6.91 | 3.27 | 6.84 | 4.38 | 3.6 | 4.9
AGAATGAGGTTAAGTTCAGGGAAACAGAATACAT | 3.41 | 2.98 | 2.38 | 3.6 | 3.34 | 1.48 | 3.44
CGAACGAGGTCATGAGTTGATAGCAAATGCCGAT | 6.18 | 6.02 | 4.6 | 6.87 | 4.26 | 3.07 | 4.41
CCGAGTAGGTTACTAGGGGGCATTCAGTGCGAAT | 2.46 | 2.1 | 1.4 | 1.72 | 3.57 | 0.676 | 3.59
AGAATGAGGTCATTAAGATCAGGGAATTGCGGTC | 5.83 | 5.03 | 4.81 | 6.72 | 4.38 | 3.69 | 4.67
AGAATGAGGTCATACGTAGATCAGGGAAGAAAGT | 6.31 | 5.97 | 4.7 | 6.67 | 4.18 | 3.25 | 4.56
ACTAGTTGGTCAGCTGAGGTCACACCCAATTCGG | 3.85 | 3.86 | 1.34 | 3.47 | 5 | 4.84 | 2.67
CGTCCAAGGTCATTGGAGGTCAGTGAAGACAGAT | 7.03 | 7.55 | 4.46 | 6.96 | 5.19 | 3.37 | 5.22
CGTCAAAGATCAAGGTAACGTAACAGAAAGCAGC | 0.224 | 0.612 | -0.147 | 0.691 | 1.33 | 0.524 | -0.275
CCGAGGAGGTTACGAGGGGGCATTCAGTGCGAAT | 4.21 | 3.17 | 2.24 | 3.28 | 4.49 | 0.537 | 3.87
CCTTACGGGTCCCTCCAGGTTATAGCATCGGAGT | 0.0762 | 0.0141 | -1.22 | 0.2 | 3.05 | 0.1 | 0.267
AATACAGGGTCACGAGGCCAGAGTAGGTACGAAT | 6.44 | 5.99 | 2.95 | 7.67 | 4.06 | 2.21 | 3.31
AGAATGAGGTTAAACGTAGATCAGGGAAGAAAGT | 2.9 | 1.54 | 2.08 | 3.22 | 2.55 | 0.549 | 1.04

Sequence | PBM binding z-score [1] | PBM binding z-score [2] | PBM binding z-score [3] | PBM binding z-score [4] | PBM binding z-score [5] | PBM binding z-score [6] | PBM binding z-score [7]
CAAACCAGGTCAAGAGGTCAAAGTCCGCTTCCCG | 8.29 | 7.56 | 3.21 | 8.5 |  | 3.54 | 5.13
CAAACTAGGTCACCGAAAGGTCAAAGTCCGCATG | 8.9 | 8.27 | 2.98 | 7.88 | 4.72 | 2.96 | 4.24
ATATGTAGGATAGCTGGGGTCATTCAGACTAGGC | 3.3 | 2.31 | 1.61 | 4.92 | 4.2 | 3.17 | 5.01
CTACCAAGGTCAACAAGGTCGTTGATTACTATTC | 6.87 | 6.92 | 4.65 | 6.84 |  | 3.68 | 7.86
CACACTAGGTCACAGAGGTCAAAGTCCGTGCGTA | 7.55 | 8.04 | 3.26 | 8.19 | 4.84 | 3.29 | 7.03
AATACAGGGTCATCGTAGGTCAGAGTACGCACAG | 6.41 | 5.81 | 3.75 | 6.77 |  | 2.38 | 4.46
CGTCCAAGGTCACGGTCAGTGAAAGAGACTCGAA | 7.19 | 8.03 | 4.12 | 7.6 | 4.29 | 3.63 | 2.8
CGAACGAGGTCATCCAGGACAGTGAATACATTGA | 6.67 | 6.52 | 4.86 | 7.28 |  | 3.83 | 6.44
CCGAGTTGGTCAAGGTCACACACGCTATAGGTAC | 4.58 | 4.8 | 3.18 | 4.46 | 4.24 | 4.39 | 4.74
CAAACCAGGTCACAGAGGTCAAAGTCCGTGCGTA | 7.52 | 7.53 | 4.06 | 8.5 |  | 3.92 | 8.47
GATACGGGGTCAAGGCCAGAGTACGCGTATTGAT | 7.3 | 6.89 | 4.16 |  | 4.23 | 2.04 | 4.85
GCTAGTTGGTCAGTAAAAGGTGACACACCGGTCG | 1.58 | 1.17 | -0.429 | 0.87 | 0.938 | -0.422 | -0.475
ATATGTAGGTTAACTGGGGTCATTCAGACTAGGC | 4.95 | 3.7 | 2.76 | 5.82 |  | 3.07 | 5.41
AATACAGGGTCATCTTAGGCCAGAGTACGCACAG | 5.61 | 5.2 | 3.85 | 6.42 |  | 2.11 | 3.76
ATATGTAGGTTAGCTGAGGTCATTCAGACTAGGC | 3.95 | 3.72 | 1.9 | 4.53 | 5.33 | 4.38 | 5.55
CGTCAAAGTTCAACTAAGGTTACGTAAAGCACGC | 6.64 | 7.26 | 4.73 | 6.03 |  | 2.2 | 4.89
CCTTACGGGTCACTCCAGGTCATAGCATCGGAGT | 5.28 | 5.41 | 1.08 | 5.06 |  | 3.03 | 2.49
TCTGCTAGGTCATCGATGGTCAGCTAATCTGCTA | 3.79 | 4.88 | 1.53 | 2.73 | 3.33 | 0.553 | -0.0904
CGTCCAAGGTCATATGAGGTCAGTGAAGACAGAT | 6.88 | 7.55 | 4.62 | 7.07 |  | 4.58 | 6.28
AGAATGAGGTTACTAAAGATCAGGGAAACGCTTG | 1.61 | 1.25 | 0.94 | 1.59 | 2.19 | 0.398 | 0.00246
TAGCCTAGGTTATGGGCCAGTATACCACGCGAAC | 0.379 | 0.719 | -0.976 | 0.432 | 0.373 | -0.271 | -0.399

Sequence | PBM binding z-score [1] | PBM binding z-score [2] | PBM binding z-score [3] | PBM binding z-score [4] | PBM binding z-score [5] | PBM binding z-score [6] | PBM binding z-score [7]
ATATGTAGGTTACCTGGGGTCATTCAGACTAGGC | 4.46 | 3.44 | 1.99 | 5.78 |  | 3.39 | 5.34
GGAACGAGGGCATTCGAGTTCATAGCATGGCGAT | 2.51 | 2.58 | 3.99 | 2.5 |  | -0.00454 | 8.72
CTATGTAGGTTACGGGGGTCATTCAGTTTGAAAG | 5.91 | 4.59 | 2.61 | 6.14 | 4.12 | 2.03 | 5.93
CCTGCGAGGTCATGGTCAGCTAATCTACAGTATG | 6.42 | 6.15 | 4.26 | 7.05 | 4.34 | 3.39 | 3.95
AGTCAAACTTCAGGACGAGGTAACGTAAAGCACG | 0.505 | 0.586 | -0.343 | 0.511 | 2.44 | 1.77 | -0.0917
CGAACTAGGTCATTGACAGGACAATGAATAGTAA | 4.78 | 4.69 | 2.44 | 2.79 | 2.91 | 0.699 | 1.62
CGTCCAAGGTCATAGGAGGTCAATGAAGACAGAT | 6.94 | 7.28 | 3.99 | 7.15 |  | 3.89 | 4.97
GCATATAGGTAATACAAGGTCAAAGTCCGATTGT | 3.39 | 2.81 | 1.43 | 3.97 |  | 3.05 | 2.68
CCTACTGGGCCAAAAAGTTCATTGATGCCGATAA | 1.48 | 1.8 | 1.51 | 0.748 | 0.849 | -0.23 | 4.38
CCTAGTGGGCCAAGGTCATTGATCAGTCAAAGCA | 3.74 | 3.3 | 1.05 | 3.2 | 3.45 | 2.05 | 2.91
AGAATGAGGTTACCAAAGGTCAGGGAAACGCTTG | 6.29 | 5.66 | 1.72 | 7.02 |  | 2.11 | 1.92
CAAACTAGGTCACGAGAGGTCAAAGTCGAATGAC | 7.59 | 8.3 | 2.82 | 7.93 |  | 2.88 | 5.09
CGTCCAAGGTCGAAGGTCAGTGAAGAGATGACGG | 4.83 | 4.64 | 1.82 | 6.09 | 3.04 | 0.66 | 1.14
CCGAGTAGGTTACGAGGGGTCATTCAGTGCGAAT | 5.1 | 3.76 | 1.89 | 5.85 |  | 0.607 | 5.41
CCTAGTTGGTCAAGGTCACACCCGCTATAGGTAC | 4.26 | 4.56 | 1.78 | 4.2 | 3.94 | 4.24 | 3.57
CCTACTGGGTCACGAAAGGTCATTGATTCAGTGA | 6.96 | 6.81 | 1.69 | 7.05 |  | 1.82 | 2.59
CGAACAAGGTCATCCAGGACAGTGAATACATTGA | 6.28 | 6.49 | 4.2 | 6.46 | 4.53 | 3.3 | 4.92
CGTCCAAGGTCAAGGTCAATGAAAGAGACTCGAA | 7 | 7.87 | 3.91 | 6.52 | 4.35 | 3.41 | 3.28
TGTCAAAGTTCAAAGGTGACGTAAGTATCCACAC | 6.99 | 6.27 | 4.5 |  | 3.76 | -0.183 | 4.97
CCTACTGGGTCAAAGGTCATTGATTCCAATGCTC |  | 5.88 | 2.87 |  | 4.52 | 1.69 | 3.95

Source: the supplement of paper PMC6555819
